Compound activity (PubChem)
TDP1 cell CPT = growth inhibition of DT40 Tdp1-/-;hTDP1 cells with camptothecin (screen for TDP1 inhibitors); chicken DT40 Tdp1-/-;hTDP1 cells + 20 nM CPT, ATP luminescence, 48 h; Potency, µM (top dose mostly 46.2 µM), for inactives: top-dose activity change, negative = growth inhibition, hits mostly inhibitors; 420,000 compounds, 12% hits; AID 686979; also: potency is read from the fitted curve at half-maximal effect; nearly all actives have a fitted effect of over 55% in size
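Cell growth measured by CellTiter-Glo luminescence after a minimum 48 h, 37 C compound exposure with 20 nM CPT in Tdp1-knockout DT40 cells stably expressing hTDP1, seeded 400/well; qHTS titration format.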
Six1-Eya2 blk = blocks human Six1 binding to Eya2; AlphaScreen GST-Six1/His-Eya2 binding, biochemical; stronger effect = lower value; 360,000 compounds, 0.56% hits; activity change, % (test concentration not listed); in the data active = activity change below about -65%; inconclusive = mostly about -30% to -63%
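GST-Six1 + His-Eya2 (5X stock: 250/500 nM); Tris pH 8.0, 300 mM NaCl, 0.05% BSA, 0.02% Tween 20; GSH donor/Ni acceptor beads; 1 h 37 °C dark; AlphaScreen readout.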
CtBP-E1A inh = blocks the CtBP interaction with E1A. 340,000 compounds, 0.49% hits. AlphaScreen GST-E1A/His-CtBP binding, 1536-well; stronger effect = lower value. activity change, % (no concentration beside the values); in the data active = activity change below about -65%; inconclusive = mostly about -30% to -63%
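AlphaScreen with 125 nM GST-E1A and 125 nM His-CtBP (5X stocks) in Tris pH 8.0, 300 mM NaCl, BSA, Tween 20, TCEP. Compounds preincubated 2 h at 37 deg C, then glutathione donor/nickel acceptor beads added for 1 h at 37 deg C in dark.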
TDP1 cell noCPT = qHTS for Inhibitors of human tyrosyl-DNA phosphodiesterase 1 (TDP1): qHTS in cells in absence of CPT; DT40 Tdp1-/- hTDP1 cells, no CPT, ATP luminescence, 48 h; 420,000 compounds, 15% hits; Potency, µM (titrated, usually from 46.2 µM), without a hit: at the top dose activity change, negative = growth inhibition, usual class: inhibitors; also: potency is read from the fitted curve at half-maximal effect; nearly all actives have a fitted effect of over 55% in size
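Camptothecin absent (DMSO only). Human TDP1-complemented DT40 knockout cells, 400 cells/well, 37 °C for minimum 48 hr; ATP measured via CellTiter-Glo, 30 min dark incubation, luminescence.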
IL1B secr inh = inflammasome signaling inhibition, IL-1 beta readout | AID 743279 | activity change, % at 57.5 µM | 360,000 compounds, 4.7% hits | THP-1 LPS/ATP IL-1B secretion, AlphaLISA, 16 h; stronger effect = lower value; in the data active = activity change below about -50%; inconclusive = mostly about -30% to -49%
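Secreted IL-1B measured by AlphaLISA bead assay after 16 h compound exposure of THP-1 cells; compounds (final up to 57.5 uM) added 1 h before LPS (250 ng/mL) and ATP (1.25 mM) stimulation; lower signal means less secretion.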
TDP1 block = inhibitors of human tyrosyl-DNA phosphodiesterase TDP1. recombinant TDP1, AlphaScreen DNA substrate cleavage. Q9NUW8. Potency, µM (series often up to 130 µM), for the others: at the top dose activity change, negative = inhibition, hits mostly inhibitors. AID 485290. 350,000 compounds, 0.28% hits; also: potency is read from the fitted curve at half-maximal effect; nearly all actives have a fitted effect of over 40% in size
Target sequence (Q9NUW8 whole entry, looked up): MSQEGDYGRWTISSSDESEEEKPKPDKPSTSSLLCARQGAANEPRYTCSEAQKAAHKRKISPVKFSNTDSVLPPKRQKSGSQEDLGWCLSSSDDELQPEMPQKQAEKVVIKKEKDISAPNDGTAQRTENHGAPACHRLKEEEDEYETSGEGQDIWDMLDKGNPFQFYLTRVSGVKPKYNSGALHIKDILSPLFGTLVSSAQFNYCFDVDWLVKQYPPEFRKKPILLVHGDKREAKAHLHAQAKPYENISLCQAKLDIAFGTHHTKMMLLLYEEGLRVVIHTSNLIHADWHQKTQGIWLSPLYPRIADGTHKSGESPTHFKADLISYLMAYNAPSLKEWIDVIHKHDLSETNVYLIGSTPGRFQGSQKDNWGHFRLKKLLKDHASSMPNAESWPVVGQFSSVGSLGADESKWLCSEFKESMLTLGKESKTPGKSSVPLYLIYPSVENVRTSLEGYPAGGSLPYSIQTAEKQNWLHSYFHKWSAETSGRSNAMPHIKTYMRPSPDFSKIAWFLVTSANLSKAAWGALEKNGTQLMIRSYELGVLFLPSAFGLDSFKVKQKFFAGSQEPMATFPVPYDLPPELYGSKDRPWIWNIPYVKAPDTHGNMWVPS
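Enzyme-compound mixtures sat 15 min at room temperature, followed by a 5 min reaction with 15 nM final substrate and 10 min with AlphaScreen beads. Recombinant human Tdp1 was used at 1 nM final.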
Numbers without * were called inactive; u = inconclusive; x = not tested or not shown; [ ] = another dose, or the depositor's remark. Rows were chosen to be rich in hits. Some 18% of all compounds tested hit in one or more screens of this group. Unless noted, calls follow the shape of the dose curve; as a rule, active = well fitted curve in the direction sought with a large enough effect; inconclusive = small, poorly fitted or top-dose-only effect, or another doubt; inactive = no such curve, though single readings can be large; an effect the other way counts as inactive or inconclusive. % is scaled to controls: 0 for no effect and ±100 for the full control effect.

SMILES	TDP1 cell CPT	Six1-Eya2 blk	CtBP-E1A inh	TDP1 cell noCPT	IL1B secr inh	TDP1 block
COc1ccc(C=NC(CO)C(O)c2ccc([N+](=O)[O-])cc2)cc1 (stereo unspecified)	11.7%	5.6	-0.3	11.5%	-5.8	-3.8%
COc1cc(Br)c(-c2sc(Nc3ccccc3)n[n+]2-c2ccc(F)cc2)cc1OC	-1.2%	-12.5	x	-27.8%	-13.1	x
O=C(Nc1ccc(C(=O)NCc2ccc(F)cc2)cc1)C1=CSCCO1	3.4%	-0.7	3.5	-17.9%	-16.8	2.0%
Cn1cccc1/C=C1/SC(=O)N(CC(=O)N2CCCC2)C1=O	11.2%	-18.3	-0.6	-5.5%	-4.1	1.1%
O=C(N/N=C/C(Br)=C/c1ccccc1)c1ccncc1	1.64µM*	u	x	1.64µM*	-83.6*	5.5%
CN(C)CCCN(C(=O)c1ccc(S(=O)(=O)N2CCCCCC2)cc1)c1nc2ccc(F)cc2s1	u	-18.6	u	u	-105.4*	9.0%
Cc1cc(C(=O)CN2C(=O)c3ccccc3C2=O)c(C)n1Cc1cccs1	u	-11.5	-11.4	u	3.9	0.2%
O=C(N/N=C/C(Br)=C/c1ccccc1)c1ccc([N+](=O)[O-])cc1	4.11µM*	-3.8	x	4.11µM*	u	-16.7%
COc1cccc(N2CCN(CC(=O)NC3=Nc4ccccc4N=C(C)C3c3ccccc3)CC2)c1 (stereo unspecified)	u	-26.5	-17.1	u	x	x
COc1ccc(Br)cc1CNC(=O)CSc1n[nH]c(-c2ccccc2)n1	13µM*	x	x	20.6µM*	x	5.4%
C/C=C/c1ccc(OCCOc2cc(C=O)ccc2OC)c(OC)c1	u	-7.0	1.4	25.9µM*	-11.5	-10.5%
O=S1(=O)CCOC[C@H](CC2CCCCC2)N1Cc1cccc(C(F)(F)F)c1	u	-1.1	0.9	18.4µM*	-2.5	x
COc1cc(=O)[nH]c(SCC(=O)Nc2nc3c(s2)CCCC3)n1	23.1µM*	-1.8	8.7	u	43.9	1.3%
COc1ccc(/C=N/NC(=O)c2nn(-c3ccc(C)c(C)c3)c(=O)c3ccccc23)cc1	9.2µM*	-8.8	-5.2	3.26µM*	-18.0	5.6%
CCOC(=O)c1ccc(NC(=O)CCS(=O)(=O)c2ccc(Br)s2)cc1	u	-3.9	4.8	18.4µM*	19.3	6.8%
CC1(C(=O)NCc2ccco2)Cc2c(-c3ccccc3)ccnc2O1 (stereo unspecified)	2.59µM*	-5.1	-0.5	2.31µM*	55.9	x
Cc1ccc(S(=O)(=O)N(CCC(=O)Nc2ccc(OC(F)(F)F)cc2)c2ccccc2)cc1	-12.4%	24.5	34.5	-25.7%	-28.9	2.8%
Cc1ccccc1Cn1c(CCCNC(=O)C2CCCCC2)nc2ccccc21	18.4µM*	x	x	14.6µM*	x	2.5%
CCCCC(=O)Nc1cccc(-c2nc3ncccc3o2)c1	-21.5%	-13.7	-21.9	-28.0%	-24.8	6.0%
COc1ccc(NC(=O)Nc2nc(C(N)CC(C)C)cs2)cc1 (stereo unspecified)	u	-21.9	u	16.4µM*	u	x
O=C(COC(=O)Cc1ccccc1F)Nc1ccccc1[N+](=O)[O-]	-14.1%	u	-22.4	4.2%	-11.1	3.7%
O=C(CN1C(=O)COc2ccccc21)N1CCN(c2ccccc2F)CC1	-13.8%	2.8	-23.0	-22.3%	-6.9	0.0%
O=C(NC1CCN(C(=O)Nc2cccc(Cl)c2)CC1)c1ccccc1	-20.1%	-0.7	4.0	u	-8.7	14.8%
